Hit rate of the full screen: of about 1,300 compounds, about 420 (32%) were called active. About 32% were inconclusive and are not listed. Calls come from the whole dose curve; as a rule, active = well fitted inhibition curve with a large enough effect; inconclusive = small, poorly fitted or top-dose-only effect; inactive = no such curve, though single readings can be large or run the other way. This is one part of the list.
What follows are compounds tested against C-terminal-binding protein 1 (Homo sapiens) (UniProt Q13363) (assay: qHTS for Inhibitors of the Phosphatase Activity of Eya2: Carboxyl-terminal binding protein (CtBP) Counterscreen for Cherry-picked Compounds). Conditions: purified protein-protein binding, AlphaScreen, 3 h; series mostly up to 46.1 µM; activity change, negative = inhibition: at the top concentration.
Method in brief: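 AlphaScreen using 25 nM GST-E1A with 25 nM CtBP-6xHIS; compounds at 2.5 nM–46 uM final, 2 h at room temperature, then donor/acceptor beads (20 ug/mL) for 1 h in the dark. Signal normalized to E1A peptide inhibitor (maximum inhibition) and DMSO.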
% is set by controls: 0 for no effect and ±100 for the full control effect; potency is the fitted concentration of half-maximal effect.
Note: nearly all actives have a fitted effect of over 65% in size.

Structure (SMILES)	activity change, negative = inhibition	Potency
Cc1cc(/C=C2\C(=N)N3N=C(CC(=O)N4CCOCC4)SC3=NC2=O)c(C)n1Cc1ccccc1	-9.67% (inactive)	
O=C(NC1=C(Nc2ccc(F)cc2)C(=O)c2ccccc2C1=O)c1ccc(Cl)cc1	-23.9% (inactive)	
Cn1nc([N+](=O)[O-])nc1Sc1cccc2cccnc12		2.69 µM (active)
COc1cc(N=c2oc3c(C)ncc(CO)c3cc2C(N)=O)cc(OC)c1OC		4.78 µM (active)
O=c1c2ccccc2nnn1CSc1nnc(C2COc3ccccc3O2)n1-c1ccccc1 (stereo unspecified)	-10.6% (inactive)	
COc1ccc(NC(=O)c2cc(S(=O)(=O)N3CCc4ccccc43)cn2C)cc1OC	4.75% (inactive)	
CNc1ccc(C=C2c3ccccc3-c3ccccc32)cc1		12 µM (active)
O=C(O)C1=NN(c2cc(Cl)c(S(=O)(=O)O)cc2Cl)C(=O)C1	-1.01% (inactive)	
O=C(Nc1cc([N+](=O)[O-])ccc1O)c1cccc(C(=O)Nc2cc([N+](=O)[O-])ccc2O)c1		6.01 µM (active)
O=C1C(NS(=O)(=O)c2cccs2)=C(N2CCN(Cc3ccccc3)CC2)C(=O)c2ccccc21		10.7 µM (active)
Nc1nc2cc3ccccc3cc2[nH]c1=O	-9.19% (inactive)	
CN1C=C/C(=C\c2cc[n+](C)c3ccccc23)c2ccccc21		15.1 µM (active)
Cc1ccc(Nc2nc(N)nc(CSc3nnc(C)s3)n2)cc1	-28.6% (inactive)	
CSCc1cc(N(C)c2ccccc2)nc(-c2ccccn2)n1		13.5 µM (active)
COc1ccc(NC(=O)CSc2ccc(-c3ccccn3)nn2)cc1OC		3.79 µM (active)
Cc1cc2oc(C(=O)N3CCN(Cc4ccccc4)CC3)c(C)c2cc1C	-17.7% (inactive)	
O=C(NN1C(=O)/C(=C/C=C/c2ccco2)SC1=S)c1ccncc1		12 µM (active)
CCc1nnc2c(N(C)C)nc3ccccc3n12		12 µM (active)

Structure (SMILES)	activity change, negative = inhibition	Potency
COc1ccccc1NC(=O)CCCCCN1C(=O)c2cccc3cccc(c23)C1=O	-5.32% (inactive)	
S=c1[nH]nc(-c2ccccn2)n1/N=C/c1ccc(Br)s1		12 µM (active)
NC(=O)C1CCN(CC(=O)Nc2ccc3c(c2)OCO3)CC1	56.5% (inactive)	
COc1ccc(-c2coc3cc4oc(=O)c(CC(=O)O)c(C)c4cc23)cc1		13.5 µM (active)
O=C(CSc1ccc2nnc(-c3ccccn3)n2n1)Nc1ccccc1C(F)(F)F		10.7 µM (active)
Nc1ccccc1C(=O)NNc1c2ccccc2nc2ccccc12		6.75 µM (active)
COc1ccc(NC(=O)c2[nH]c(C)c(C(C)=O)c2C)cc1Cl	-22.9% (inactive)	
CN(C)c1ccc(C(=C2C=CC(=[N+](C)C)C=C2)c2ccc(N(C)C)cc2)cc1		3.79 µM (active)
O=C1c2ccccc2C(=O)c2c(Nc3ccc(CCO)cc3)ccc(O)c21		6.01 µM (active)
CC(=O)Oc1cccc2c1C(=O)C1CC=CC(OC(C)=O)C1C2=O (stereo unspecified)		9.53 µM (active)
NC(=O)c1ccc(NC(=O)COC(=O)/C=C/c2ccc(Br)o2)cc1	3.02% (inactive)	
CCC(C)C(CO)NC(=O)/C=C/[C@H]1O[C@@H](n2cnc3c(NC(=O)c4ccccc4)ncnc32)[C@H](O)[C@@H]1O (stereo partly specified)	2.64% (inactive)	
O=c1oc(-c2ccco2)nc2ccccc12		13.5 µM (active)
CCOC(=O)c1c(NC(=O)/C=C/C(=O)O)sc(C)c1-c1ccc(Cl)cc1	-19.5% (inactive)	
COc1ccc(-c2c(N)cnc(C(=O)O)c2C)c(OCc2ccccc2)c1OC		12 µM (active)
Cc1cnc(C(=O)Nc2ccccc2-c2ccc(C)o2)cn1	-9.79% (inactive)	
CCOc1ccc(C2C3=C(Nc4nc(N)[nH]c(=O)c42)c2ccccc2C3=O)cc1 (stereo unspecified)		2.39 µM (active)
Clc1cccc(-c2ccc(CNCc3ccccn3)o2)c1		16.9 µM (active)

Source: PubChem BioAssay AID720541 (National Center for Advancing Translational Sciences (NCATS), 2013)
